The source made the active and inactive calls. Entries that show only a call come without a potency. Calls come from the whole dose curve; as a rule, active = well fitted curve in the direction sought with a large enough effect in the repeat runs; inconclusive = weak or mixed curves; inactive = flat fitted curve, though single readings scatter.
experiment: qHTS assay to test for compound auto fluorescence at 535 nm (green) in HepG2 cell free culture (AID 720686); settings: Cell-free medium, green autofluorescence 485/535 nm; series mostly up to 46 µM
Text: U.S. Tox21 Program National Center for Advancing Translational Sciences [NCATS] NIH Chemical Genomics Center [NCGC] U.S. Environmental Protection Agency [EPA] National Institutes of Environmental Health Sciences [NIEHS] National Toxicology Program [NTP] U.S. Food and Drug Administration [FDA] Tox21 Assay Overview: Compound auto fluorescence often interferes with screening of the compound library against various biological targets and signaling pathways. Some of these compounds may have fluorophoric properties. Such properties may interfere with the assay outputs resulting in false positives and/or negatives. To decrease such complications and ensure the compound activities are relevant in terms of biological response, the Tox21 10K compound library was screened for auto fluorescence. From the fluorophores used as reporter signals in our screening assays, the auto fluorescence equivalencies of compounds against three fluorophores have been evaluated: Triamterene, Fluorescein and Rose Bengal sodium for blue, green and red fluorescence, respectively. The fluorescence intensities were measured using Excitation/Emission wavelengths at 405/460nm, 485/535nm and 540/590nm for blue, green and red labels, respectively. This assay includes the green fluorescence data.
Tox21 Assay Protocol Summary: 5 uL of culture medium (MEM containing 10% FBS) per well was dispensed into black wall/clear bottom 1536-well plates using a Multidrop Combi Dispenser (ThermoFisher Scientific, Waltham, MA). After 23 nL compound or DMSO vehicle was transferred into assay plate by a pintool work station (Kalypsys, San Diego, CA), fluorescence intensities in the assay plates were measured by an Envision (PerkinElmer, Shelton, CT) plate reader using three labels for measuring blue, green and red fluorescence at […] 460, 535 and 590nm respectively.

SMILES | Potency
CC(C)(O/N=C(\C(=O)N[C@@H]1C(=O)N2C(C(=O)[O-])=C(C[n+]3ccccc3)CS[C@H]12)c1csc(N)n1)C(=O)O | inactive
CCc1ncnc2cc(OC)c(OC)cc12 | inactive
Cc1ccc(C(C)(C)c2ccc(C)cc2)cc1 | inactive
CCCCCCCCCCCCCCCCC(C(=O)O)C(O)(CC(=O)O)C(=O)O (stereo not given) | inactive
CCCCCCCCCCCCCC(=O)OCC(COP(=O)([O-])OCC[N+](C)(C)C)OC(=O)CCCCCCCCCCCCC (stereo not given) | inactive
C[Se]CC[C@H](N)C(=O)O | inactive
N[C@H](CO)C(=O)O | inactive
C=C1C(CCl)(CCl)C2(Cl)C(Cl)C(Cl)C1(Cl)C2(Cl)Cl (stereo not given) | inactive
C[C@@H]1O[C@@H](OC[C@H]2O[C@@H](Oc3c(-c4ccc(OCCO)c(OCCO)c4)oc4cc(OCCO)cc(O)c4c3=O)[C@H](O)[C@@H](O)[C@@H]2O)[C@H](O)[C@H](O)[C@H]1O | inactive
C=CCN1C(=O)C(CC(C)C)NC1=S (stereo not given) | inactive
CC(C)NCC1CCc2cc(CO)c([N+](=O)[O-])cc2N1 (stereo not given) | inactive
C[C@H]1O[C@@H](O[C@H]2CC[C@@]3(C)[C@H](CC[C@@H]4[C@@H]3C[C@@H](O)[C@]3(C)[C@@H](C5=CC(=O)OC5)CC[C@]43O)C2)C[C@H](O)[C@@H]1O[C@H]1C[C@H](O)[C@H](O[C@H]2C[C@H](O)[C@H](O[C@@H]3O[C@H](CO)[C@@H](O)[C@H](O)[C@H]3O)[C@@H](C)O2)[C@@H](C)O1 | inactive
CNC(=O)C[C@@H](N)C(=O)N[C@@H](C(=O)N[C@@H]1C(=O)N2[C@@H]1SC(C)(C)[C@@H]2C(=O)O)c1ccc(O)cc1 | inactive
O=C(O)/C=C/C(O)c1ccc(Cl)cc1 (stereo not given) | inactive
COc1cc([C@@H]2c3cc4c(cc3[C@@H](O[C@@H]3O[C@@H]5CO[C@@H](C)O[C@H]5[C@H](O)[C@H]3O)[C@H]3COC(=O)[C@H]23)OCO4)cc(OC)c1O | inactive
CO[C@H]1C[C@H](O[C@H]2[C@H](C)[C@@H](O[C@@H]3O[C@H](C)C[C@H](N(C)C)[C@H]3O)[C@@H](C)C[C@]3(CO3)C(=O)[C@H](C)[C@@H](O)[C@@H](C)[C@@H](C)OC(=O)[C@@H]2C)O[C@@H](C)[C@@H]1O | inactive
CCc1cn([C@H]2C[C@H](O)[C@@H](CO)O2)c(=O)[nH]c1=O | inactive
CC(C)C[C@@H](NC(=O)[C@@H](O)[C@H](N)Cc1ccccc1)C(=O)O | inactive
NC[C@H]1O[C@H](O[C@H]2[C@H](O)[C@@H](O[C@H]3O[C@H](CO)[C@@H](O)[C@H](N)[C@H]3O)[C@H](N)C[C@@H]2N)[C@H](N)C[C@@H]1O | inactive
COc1ccc(/C=N/NC(=O)c2ccncc2)c(C(=O)O)c1OC | inactive

SMILES | Potency
O=C1C2CC3CC1CC(O)(C3)C2 | inactive
CNCCC=C1c2ccccc2CCc2ccccc21 | inactive
CC(C)(C)c1ccc2c(S(=O)(=O)O)c(C(C)(C)C)ccc2c1 | inactive
C[C@]12O[C@H](C[C@]1(O)CO)n1c3ccccc3c3c4c(c5c6ccccc6n2c5c31)CNC4=O | inactive
CC1CCCCN1CCCOC(=O)c1ccccc1 (stereo not given) | inactive
O=C[C@H](O)[C@@H](O)[C@@H](O)[C@H](O)CO | inactive
CO/N=C(\C(=O)N[C@@H]1C(=O)N2C(C(=O)O)=C(CSc3cnns3)CS[C@H]12)c1csc(N)n1 | inactive
CN(C)CCC(O)(c1ccccc1)c1ccccc1Cl (stereo not given) | inactive
CO/N=C(\C(=O)N[C@@H]1C(=O)N2C(C(=O)[O-])=C(C[n+]3ccc(N)n3CCO)CS[C@H]12)c1csc(N)n1 | inactive
CO/N=C(\C(=O)N[C@@H]1C(=O)N2C(C(=O)O)=C(C[N+]3(C)CCCC3)CS[C@H]12)c1csc(N)n1 | inactive
C[C@H](Cc1ccc(O)c(O)c1)[C@@H](C)Cc1ccc(O)c(O)c1 | inactive
COc1ccc2ccccc2c1 | inactive
O=C(O)[C@@H]1C[C@H](CP(=O)(O)O)CCN1 | inactive
CCCCCCCCCCCCCCCCCCOCC(COP(=O)([O-])OCC[N+](C)(C)C)OC (stereo not given) | inactive
C1CCc2nnnn2CC1 | inactive
COC(=O)C(CN)c1c[nH]c2ccc(OC)cc12 (stereo not given) | inactive
CC(C)COC(=O)OCN1C(=O)CN(CCN2CC(=O)N(COC(=O)OCC(C)C)C(=O)C2)CC1=O | inactive
NC(=O)CC[C@@H]1NC(=O)[C@H](Cc2ccccc2)NC(=O)[C@H](Cc2ccc(O)cc2)NC(=O)[C@@H](N)CSSC[C@@H](C(=O)N2CCC[C@H]2C(=O)N[C@@H](CCCN=C(N)N)C(=O)NCC(N)=O)NC(=O)[C@H](CC(N)=O)NC1=O | inactive
CN(C)CCOc1ccc(/C(=C(/CCCl)c2ccccc2)c2ccccc2)cc1 | inactive
O=C(O)/C=C/C(=O)Nc1ccc(S(=O)(=O)Nc2nccs2)cc1 | inactive

Source: PubChem BioAssay (Tox21)
